High-throughput results (PubChem)
NR3A LBD binder – modulates the human NR3A ligand-binding domain | AID 1259313 | NR3A LBD differential scanning fluorimetry, Tm shift; 0% = protein alone, 100% = glycine-bound protein | actives 2.5% (n = 340,000) | Tm shift relative to glycine control, % at 25 µM;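 active = melting temperature shift of at least 10% of the positive control shift, at one fixed dose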
sPLA2-III inh – Blocks human group III sPLA2 activity; actives 0.56% (n = 370,000); QFRET BODIPY PC-A2 liposome hydrolysis, fluorescence; inhibition, % at 12.2 µM; Q9NZ20;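 active = inhibition above mean plus 3 SD of compounds lying within the high and low control bounds, cut at about 19% in these data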;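 also: 0% = median of test compound wells and 100% = no enzyme DMSO wells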
UBC13 polyUb – blocks human UBC13 polyubiquitin chain formation; AID 485273; actives 0.47% (n = 330,000); inhibition, % at 20 µM; P61088; TR-FRET; in the data active = inhibition above about 45%, passing the limit was not always enough
Target sequence (P61088 whole entry, looked up): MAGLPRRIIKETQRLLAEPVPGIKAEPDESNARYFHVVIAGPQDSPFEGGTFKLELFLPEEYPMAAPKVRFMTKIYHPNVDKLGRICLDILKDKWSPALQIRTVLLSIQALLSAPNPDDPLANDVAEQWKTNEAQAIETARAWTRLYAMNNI
UBC9 SUMO inh – blocks human SUMOylation mediated by UBC9. actives 0.36% (n = 290,000). AID 2006. inhibition, % at 35 µM. HTRF SUMOylation assay, SAE1/SAE2 + UBC9, in vitro; in the data active = inhibition above about 50%, passing the limit was not always enough
Target sequence (P63279 whole entry, looked up): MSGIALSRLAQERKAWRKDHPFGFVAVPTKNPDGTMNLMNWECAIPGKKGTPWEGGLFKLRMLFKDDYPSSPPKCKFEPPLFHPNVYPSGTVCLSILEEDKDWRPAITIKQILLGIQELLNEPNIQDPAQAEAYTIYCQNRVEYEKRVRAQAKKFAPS
Numbers without * were called inactive. Compounds with a hit are over-represented: about 3.3% of the library has one in this group of screens.

`CCCC/C=C1/[C@H](c2ccccc2)N(C)C2=N[C@@H](c3ccccc3)CC(=O)N21` gave sPLA2-III inh 14.
For O=[N+]([O-])c1cccc(N/N=C/c2cccc(O)c2O)c1 the results were NR3A LBD binder 21*, sPLA2-III inh 9, UBC13 polyUb -18 and UBC9 SUMO inh 12.
For COC(=O)N/N=C/c1c[nH]c2ccccc12 the results were NR3A LBD binder -14, sPLA2-III inh -1, UBC13 polyUb 15 and UBC9 SUMO inh 10.
Screening Cc1ccc(-c2nnc3n2N=C(c2ccc4ccccc4c2)CS3)cc1 returned sPLA2-III inh 1.
Screening CCC[C@H]1[C@@H](OC(=O)N2CCCC2)CC[C@@]23CCCN2C(=O)CCC[C@@H]13 returned sPLA2-III inh 0.
Screening Cc1nc(-c2cccc(NC(=O)c3ccc(-n4nccc4C)cc3)c2)cs1 returned NR3A LBD binder 23*, sPLA2-III inh -9 and UBC13 polyUb -6.
`Cc1ccc(NC(=O)CN2C(=O)S/C(=C\c3cccn3-c3cccc(C(=O)O)c3)C2=O)cc1C` gave NR3A LBD binder -4, sPLA2-III inh 0, UBC13 polyUb -11 and UBC9 SUMO inh 64*.
O=C(Nc1cccnc1)c1ccc(COCC(F)(F)F)cc1 was read as NR3A LBD binder 11*, sPLA2-III inh -2, UBC13 polyUb 2 and UBC9 SUMO inh -9.
Screening S=C(Nc1ccc(Cl)cc1)Nc1ccc2cn[nH]c2c1 returned NR3A LBD binder 26*, sPLA2-III inh 5, UBC13 polyUb 1 and UBC9 SUMO inh 13.
`CN(C)c1cccc2c(S(=O)(=O)N3CCCC3)cccc12` gave NR3A LBD binder -1, sPLA2-III inh 5, UBC13 polyUb 0 and UBC9 SUMO inh 51*.
`O=C(N=c1ccn(-c2nc3ccccc3nc2NS(=O)(=O)c2ccc(Cl)cc2)cc1)c1ccccc1Cl` gave UBC13 polyUb -2 and UBC9 SUMO inh 47.
CCCCOc1ccc(CSCCN)cc1Cl was read as NR3A LBD binder 0, sPLA2-III inh 19, UBC13 polyUb 17 and UBC9 SUMO inh 2.
For O=C(Nc1ccc(Cl)cn1)Nc1ccc(Cl)cn1 the results were NR3A LBD binder 29*, sPLA2-III inh 0, UBC13 polyUb -8 and UBC9 SUMO inh -1.
`CCOC(=O)Cn1c2ccccc2c2nc3ccccc3nc21` gave NR3A LBD binder -2, sPLA2-III inh 1, UBC13 polyUb -6 and UBC9 SUMO inh 94*.
Screening CCOC(=O)N1CCN(C(=O)C[C@H]2C[C@@]3(C(=O)OC)C(=C[C@H](C(C)(C)C)O[C@@H]3C)N(CCc3ccc(OC)c(OC)c3)C2=O)CC1 returned sPLA2-III inh -16.
`CC(NCc1ccco1)C(=O)N1CCN(Cc2ccccc2F)CC1` (stereo not given) gave sPLA2-III inh 11.
`O=C1CC(N(CCc2ccccc2)C(=S)Nc2ccccc2)C(=O)N1c1ccc(Br)cc1` (stereo not given) gave NR3A LBD binder 29*, sPLA2-III inh -47, UBC13 polyUb -8 and UBC9 SUMO inh -23.
Screening CCc1ccc(/C=C2\SC(=S)N(CCCC(=O)Nc3nccs3)C2=O)cc1 returned NR3A LBD binder -9, sPLA2-III inh 0, UBC13 polyUb 8 and UBC9 SUMO inh 3.
For Nc1nc2ccccc2n1C(=O)c1ccco1 the results were NR3A LBD binder 16*, sPLA2-III inh 15 and UBC9 SUMO inh 22.
Screening CCC1CCCCN1CCNS(=O)(=O)c1ccc2c(c1)oc(=O)n2C (stereo not given) returned NR3A LBD binder 14*, sPLA2-III inh -6, UBC13 polyUb 5 and UBC9 SUMO inh -13.
For COC(=O)[C@]12C[C@H](CC(=O)NCC34CC5CC(CC(C5)C3)C4)C(=O)N(CCc3ccc(OC)c(OC)c3)C1=C[C@H](C1CCCC1)O[C@@H]2C the results were sPLA2-III inh -16.
`COc1ccc(OC)c(/C=N/n2c(-c3n[nH]c4c3CCC4)n[nH]c2=S)c1` gave NR3A LBD binder 14*, sPLA2-III inh 18, UBC13 polyUb 2 and UBC9 SUMO inh 10.
For Cc1ccc(O)c(-c2cc(C(=O)Nc3ccc(S(=O)(=O)N4CC(C)OC(C)C4)cc3)[nH]n2)c1 (stereo not given) the results were NR3A LBD binder 35*, sPLA2-III inh -25, UBC13 polyUb 13 and UBC9 SUMO inh -6.
For COC(=O)[C@H]1C[C@@]2(CC=C(C)C)c3ccccc3N(C(=O)OC(C)(C)C)[C@H]2N1C(=O)OC(C)(C)C the results were sPLA2-III inh 2.
COc1ccc(-c2nc(SCC(=O)Nc3c(F)cccc3F)n[nH]2)cc1 was read as NR3A LBD binder -6, sPLA2-III inh 0 and UBC13 polyUb 4.
